# Laboratory results taken from the supplement of paper PMC10681739.
# Biological target: T1, ETS1 (UniProt P14921)
# T1 sequence: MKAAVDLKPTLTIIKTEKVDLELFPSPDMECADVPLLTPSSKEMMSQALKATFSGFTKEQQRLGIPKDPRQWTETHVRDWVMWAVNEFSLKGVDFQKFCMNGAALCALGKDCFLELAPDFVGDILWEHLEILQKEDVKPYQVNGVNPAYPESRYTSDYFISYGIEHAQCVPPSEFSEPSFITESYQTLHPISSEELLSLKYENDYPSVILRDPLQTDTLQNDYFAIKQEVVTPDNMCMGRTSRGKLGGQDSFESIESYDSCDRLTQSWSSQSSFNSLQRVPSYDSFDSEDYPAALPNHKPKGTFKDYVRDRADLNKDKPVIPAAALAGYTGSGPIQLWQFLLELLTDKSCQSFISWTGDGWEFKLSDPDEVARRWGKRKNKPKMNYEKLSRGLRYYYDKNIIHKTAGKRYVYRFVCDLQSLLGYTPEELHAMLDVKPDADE
# Assay: ETS1 binding intensity (PBM fluorescence), ETS1 alone (arbitrary fluorescence units); higher = stronger binding
# Details: ETS1 concentration 1 nM; RUNX1 concentration 0 nM
row,Sequence,ETS1 binding intensity
1,CCAAAATTGCCACGGAAACCACATCTTTCAGGCGAG,486
2,GTTGGGAGGCGCACATCCGGCGGTTACCCGGTGCTT,2360
3,ATTCCTAGAGAGGAAATGCGGGCTCAGGGTGTCGGC,1550
4,TGTCTCATTTCCTGTAGGTAACAGGCACCACAATAG,1550
5,CGTTCTCTCATTTCCTGTGTGCACCCACATGAACCA,3340
6,GAGGTGCCGGAAGCCAGTAGGTGGTTTTGGGTGCTA,1530
7,ACTCCAGAGGAAGTGGCAAGACGAGCGCGGTAACGG,1080
8,CGAAGCCAGGAAATAAGGATAAACCACAGAAAGAAA,1060
9,TGTGGAGACAGGAAGCACTAACCTCAAACCTCTTTC,2730
10,ATCAGAGCGGAAATCTCAGTCTTGTGTGGGGACCTG,1960
11,GGCAACCCAAGGAAGTATCTCTGAAACCACACAACA,540
12,AAAGGCGGAAGGGGGGCAGGGAACCCACAAAACAGA,457
13,GGAATTTCTTTTTCCGGTCCCGCAGGGTCAGCTGAG,1240
14,GCGGGGACCCGGATGTGTGTGGTGGCGGCGGCCGAA,3040
15,CTAACCCTTCTCTTCCTGCAAAAACCACAACAAAGG,640
16,AACCCACCGGATGGAAGCTGCCACTCAGCCGCAGGA,1100
17,CTGTCTGCTTCCCGTGGCCAGCCCTGACCGCGGCCC,351
18,GCCTCCTCAGGAAATTGCCCAAAATAGCCACATGTC,735
19,ACTGGCTTCACTTCCTCCGCGGTTCCTCGGAGCCGC,497
20,TGAGAAAGCTATTTCCGCCCACAAAGAGGCAAGTCT,1420

row,Sequence,ETS1 binding intensity
1,AACAACAGGATGCTCTCTAGTCTAACAGTGGTAACA,847
2,TGAGCTCAGGCCGGAAGCGGTGGATGATGGCACACA,9910
3,CGGGAACACCCACTTCCGCCACAGACCTGCTCAAAA,1400
4,GCGACCCGACCCGGCGGAAACCACCTCGACAGCCTC,915
5,TTCATCTCTCACTTCCTGTGGTGACGGCTGACGGGG,4120
6,GCAATGCCGCTACCGGAAGTGCGGGTCGCGCTCCCG,26000
7,TCTGGCTTCCTGTCTTAATAGGGCTTTGTGGTGTGC,762
8,CTAGGCCACCGGAAGTCTCCGCAGTGGTTTTGCAAA,14900
9,TGGCTTATCCTAACAGGAAGTGGTTTATCTGATCCT,16100
10,GTGGGGGTGACAGGATGCGGGTAGAGGGCTCAGCCA,1950
11,GCCAGGGCAGGAAGTTGCTAACCGCCCCAGAGCAGG,2840
12,CCCCTCGCCCTTCCGCATTGCGGGTTACTTCGGTTG,521
13,TAGGCTGAAGACTTCCGCCCCGCAGAGGACTTGCCT,1040
14,GACCTGCCTTCCGGCCTCCGTCACATGACCGCACAG,556
15,AGCTCTGCCAGGAAGTGAGAACCACAGGCCTCCCCT,1570
16,GGAGGGGAGCAGGAAGCTGAGGTTTTGTGAGTCAGA,1090
17,CTTTTCCATGCAGGAAGTGGTTTTTAGAGTGTAGAG,7750
18,CGATGCTTCCGGCCTCCTATTGGGTGGTTTCTTGGC,895
19,AGCCTGGCCTCGGCAGGATGTGGGTGTAGGTCATGC,4780
20,ACCAGAAGCACTGCAGGATGTGGTATCAAGACGCCT,2250
